Test results reported in PubChem BioAssay (NCI).
Where “and” joins values, the source holds several entries; their conditions need not be identical. Identical values can stand only once. This is part of a sample that, as a whole, favours compounds with a hit. Of some 83,000 tested, about 20% had one in any assay.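 Activity criterion: percent growth below 10, measured after cells in 96-well plates were exposed to a single compound concentration for 48 hours.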 Calls of active or inactive are those of the source.

These compounds were tested on SNB-75 CNS (assay: NCI-60 one-dose screen, 48 h (100 = growth as untreated, 0 = no growth, -100 = all killed)). Details: 10 µM.
Procedure: Growth inhibition of the SNB-75 human tumor cell line is measured as a screen for anti-cancer activity. Cells are grown in 96 well plates and exposed to the test compound for 48 hours. Compounds are tested at a single concentration, which is 10^-5 M for most compounds. The reported endpoint is percent growth (GI% or GIPRCNT), where numbers from 0 - 100% represent growth inhibition, and numbers from -100% - 0 represent cell death. For example, a value of 40 represents 60% growth inhibition. A value of 0 means no net growth occurred over the course of the experiment. A value of -40 indicates 40% of cells at the beginning of the experiment died by the end of the experiment. A value of -100 means all cells are dead at the end of the experiment.
NCI-60 Human Tumor Cell Lines Screen was performed using the standard one-dose NCI protocol, which is described in more detail at https://dtp.cancer.gov/discovery_development/nci-60/default.htm.
Compounds with GIPRCNT values below 10 were considered active. Activity score was based on GIPRCNT using the following formula: […]
Score is 0 for GIPRCNT values of 100 or above, 50 for GIPRCNT values of 0, and 100 for GIPRCNT values of -100.
`O=C(O)c1c(Cl)c(Cl)c(Cl)c(Cl)c1-c1c2cc(I)c(=O)c(I)c-2oc2c(I)c(O)c(I)cc12` was tested, and the growth was 108% (inactive) and 91.1% (inactive) and 49.5% (inactive).
For `O=C(Nc1c(Cl)cccc1Cl)Oc1cccc2cccnc12`, the growth was 73.1% (inactive).
In the case of `O=C(Nc1cccc(Br)c1)Oc1cccc2cccnc12`, the growth is reported as 83.4% (inactive).
For `COc1ccc(-c2cscc2N)cc1`, the growth was 88.8% (inactive).

Same assay, conditions: 10 µM unless noted
In the case of `Cc1cc2nc(CS)[nH]c2cc1C`, the growth is reported as 75.5% (inactive).
In the case of `CC(=O)ON=C1C=CC(=C(C#N)c2ccccc2)C=C1`, the growth is reported as 19.6% (inactive).
In the case of `N#CSCc1ccc(Cl)c(CSC#N)c1`, the growth is reported as 25.4% (inactive).
For `Cc1ccnc2c1ccc1c(C)ccnc12`, the growth was 52.4% (inactive).
For `Cc1ccc(NS(=O)(=O)c2ccc(C)cc2)cc1`, the growth was 87.7% (inactive) and 102% (inactive).
In the case of `CC(=O)Nc1cccc2cc(O)ccc12`, the growth is reported as 91.4% (inactive) and 101% (inactive) and 75.3% (inactive).
In the case of `O=C1c2ccccc2C(=O)N1c1ccccc1`, the growth is reported as 89.2% (inactive).
For `CCCCCCCCCCCCCCNCc1ccccc1`, the growth was 82.7% (inactive).
For `Oc1c(Br)cc(Cl)cc1C(c1cc(Cl)cc(Br)c1O)C(Cl)(Cl)Cl`, the growth was 68.1% (inactive).
In the case of `CCN(CC)CC(C)(C)C(=O)/C=C/c1ccc(Cl)c(Cl)c1`, the growth is reported as 30% (inactive).
In the case of `Cc1ccc(N=C=C(c2ccccc2)c2ccccc2)cc1`, the growth is reported as 78.1% (inactive).
`N#CC1C(=O)SC2c3ccccc3C(=O)c3ccccc3C12` (stereo not given) was tested, and the growth was 96.3% (inactive).
`CC1OC(OC2C(OC3CCC4(C)C(CCC5(C)C4CC=C4C6CC(C)(C)CCC6(CO)C(O)CC45C)C3(C)C)OC(C(=O)O)C(OC3OC(COC4OC(CO)C(O)C(O)C4O)C(O)C(O)C3O)C2O)C(O)C(O)C1O` (stereo not given) was tested, and the growth was -84.1% (active).
With `COc1ccc2nc3cc(Cl)ccc3c(NCCNc3c4ccc(Cl)cc4nc4ccc(OC)cc34)c2c1` the growth was -86.8% (active).
With `O=C(Nc1cccc(Br)c1)Oc1ccc(Cl)c2cccnc12` the growth was 3.16% [100 µM] (active).
In the case of `CNc1ccc2c(c1)c1ccccc1n2C`, the growth is reported as 98.7% (inactive).
For `NC(=S)N/N=C/c1ccc(Cl)s1`, the growth was 108% (inactive).
`NC(N)=N/N=C/c1ccc([N+](=O)[O-])o1` was tested, and the growth was 106% (inactive).
In the case of `Cn1c2ccccc2c2nnc(N/N=C/c3ccccn3)nc21`, the growth is reported as 31% (inactive).
In the case of `N#CSCc1ccc(CSC#N)c(Cl)c1`, the growth is reported as 32.2% (inactive).
With `CCN1/C(=C\c2cc[n+](CC)c3ccccc23)C=Cc2ccccc21` the growth was 14.3% (inactive).
`O=C(Oc1cccc2cccnc12)c1ccccc1` was tested, and the growth was 85.4% (inactive) and 96.2% (inactive).
`CCC(CCCN(CC)CCc1ccccc1)OC(=O)c1cc(OC)c(OC)c(OC)c1` (stereo not given) was tested, and the growth was 65.3% (inactive).
`CC1(C)CC([P+](c2ccccc2)(c2ccccc2)c2ccccc2)=NN1` was tested, and the growth was 34.3% (inactive).
`C[N+](C)=c1ccc2nc3c(cc(NCCCNc4cc5oc6cc(=[N+](C)C)ccc-6nc5c5ccccc45)c4ccccc43)oc-2c1` was tested, and the growth was 39.6% (inactive).
With `CN(C)c1ccc(N=Nc2cccc3ccccc23)cc1` the growth was 76.4% (inactive).
In the case of `O=C(CC1(O)C(=O)Nc2c(Cl)ccc(Cl)c21)c1ccc(Cl)cc1Cl` (stereo not given), the growth is reported as 70.1% (inactive).
In the case of `O=C(Nc1ccc(F)cc1)ON=C1CCCCC1`, the growth is reported as 85% [100 µM] (inactive).
With `Cn1c2c(c3ccccc31)CCN1C[C@@H]3CCCC[C@H]3C[C@@H]21` the growth was -21.7% (active).
With `COC(=O)c1nc(=S)[nH]c(C(=O)OC)c1C(=O)c1ccc2ccccc2c1` the growth was 84.5% (inactive).
`COc1ccc(N=N/N=c2\sc3cc(OC)ccc3n2C)cc1` was tested, and the growth was 101% (inactive).
For `Cc1ccc2nc(C[n+]3ccc4ccccc4c3)ccc2c1`, the growth was 58.9% (inactive).

Same assay, conditions: 100 µM
For `O=C(O)c1c(Cl)c(Cl)c(Cl)c(Cl)c1-c1c2cc(I)c(=O)c(I)c-2oc2c(I)c(O)c(I)cc12`, the growth was 26% (inactive).
With `O=C(Nc1c(Cl)cccc1Cl)Oc1cccc2cccnc12` the growth was 20.8% (inactive).
In the case of `O=C(Nc1cccc(Br)c1)Oc1cccc2cccnc12`, the growth is reported as 41.6% (inactive).
For `COc1ccc(-c2cscc2N)cc1`, the growth was 51.9% (inactive).
